SMILES strings stand for the structures. Results filed as inconclusive are left out. Unmarked numbers belong to inactive results. The source made the active and inactive calls. Calls come from the whole dose curve; as a rule, active = well fitted inhibition curve with a large enough effect; inconclusive = small, poorly fitted or top-dose-only effect; inactive = no such curve, though single readings can be large or run the other way.
% is set by controls: 0 for no effect and ±100 for the full control effect; potency is the fitted concentration of half-maximal effect.

Cytochrome P450 2D6 (Homo sapiens), sequence (P10635 whole entry, looked up): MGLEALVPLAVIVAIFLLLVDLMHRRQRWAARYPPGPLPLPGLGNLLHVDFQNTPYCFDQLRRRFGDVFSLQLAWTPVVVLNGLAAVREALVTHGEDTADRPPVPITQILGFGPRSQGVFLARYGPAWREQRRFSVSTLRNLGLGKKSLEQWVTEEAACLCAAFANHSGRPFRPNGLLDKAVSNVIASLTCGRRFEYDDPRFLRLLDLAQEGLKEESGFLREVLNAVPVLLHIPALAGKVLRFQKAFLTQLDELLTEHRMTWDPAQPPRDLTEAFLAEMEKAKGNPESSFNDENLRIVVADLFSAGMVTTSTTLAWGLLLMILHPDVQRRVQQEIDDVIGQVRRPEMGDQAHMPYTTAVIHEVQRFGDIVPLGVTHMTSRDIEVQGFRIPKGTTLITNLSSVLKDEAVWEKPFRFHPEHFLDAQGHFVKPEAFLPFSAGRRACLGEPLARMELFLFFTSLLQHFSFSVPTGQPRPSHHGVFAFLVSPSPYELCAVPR

This assay concerns the target Cytochrome P450 2D6 (Homo sapiens) (UniProt P10635). Put plainly: qHTS Assay for Inhibitors and Substrates of Cytochrome P450 2D6 (AID 891).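 For activity change, negative = inhibition: luciferin methyl ether substrate demethylated by CYP2D6 with NADPH regeneration.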 Note: nearly all actives have a fitted effect of over 60% in size. The note with it: recombinant CYP2D6, luciferin-ME EGE luminescence; series mostly up to 11.4 µM; activity change, negative = inhibition: at the top concentration. A digest of the protocol:
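Luminescent read-out of luciferin formed by 5 nM human CYP2D6 demethylating 30 uM Luciferin-ME EGE (Km level) over 60 min at room temperature after NADPH regeneration addition. Data normalized to full inhibition by 1.43 uM quinidine.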
Consider `COCC#Cc1ccc(C2C(C)CCC3C(=O)N4C(CCC(C)C4c4ccc(C#CCOC)cc4)C(=O)N32)cc1` (configuration not stated), for which the “activity change, negative = inhibition” value was -16.4%.
With `C=CCC1C=CC(Oc2ccc(F)cc2C)C(CO)O1` (configuration not stated), the “activity change, negative = inhibition” value is -5.59%.
With `COc1ccc(O[C@H]2C=C[C@@H](c3ccccc3)O[C@H]2COC(=O)CC/C(C)=N\O[C@@H](C)CN2CCCc3nc(C)c(C)cc32)cc1`, the Potency was 3.16 µM (active).
Turning to `C/C=C/OC(=O)NC(c1ccccc1)[C@]1(C(C)=O)CCOC1=O` (some centres not stated), the “activity change, negative = inhibition” value is 7.1%.
Turning to `CC(C)CCN1CCc2nc(COc3ccccc3)c3c(c2C1)COC(C)C3` (configuration not stated), the “activity change, negative = inhibition” value was -5.67%.
On the same count and under the same terms, to `CC(C)(C)c1ccc(OC2C(O)COC2/C=C/C#Cc2ccccc2)cc1` (configuration not stated) belongs 12.4%.
Take `COc1ccc(C#CC2C=CC(Oc3cc(C)cc(C)c3)C(CO)O2)cc1` (configuration not stated): the Potency was 3.98 µM (active).
Still for that read-out and setting: to `COc1ccc(O[C@H]2C=C[C@@H](c3ccccc3)O[C@H]2COC(=O)CC/C(C)=N/O[C@@H]2O[C@H](COC(C)=O)[C@H](OC(C)=O)[C@H](OC(C)=O)[C@H]2OC(C)=O)cc1` belongs 3.16 µM (active).
`COc1ccc(/C=C/C2=CC3(C)CC2(C)C(c2ccc(OC)cc2)CC3=O)cc1` (configuration not stated): the “activity change, negative = inhibition” value is -3.56%.
In the case of `C/C(CCC(=O)OC[C@@H]1O[C@H](C#Cc2ccccc2)C=C[C@@H]1Oc1ccc(C)cc1)=N/O[C@@H](C)CN1CCCc2nc(C)c(C)cc21`, the Potency was 3.16 µM (active).
For the compound `COc1ccc(O[C@H]2C=C[C@@H](c3ccccc3)O[C@@H]2CO/N=C(\C)CCN2CCCc3nc(C)c(C)cc32)cc1`, the Potency was 3.16 µM (active).
Turning to `CCCCC#CC1C=CC(Oc2ccc(C(=O)OC)cc2)C(COC(=O)OCC)O1` (configuration not stated), the “activity change, negative = inhibition” value was -6.3%.

The values are drawn from PubChem BioAssay (NCATS).
